Data as given in PubChem BioAssay.
Values without a mark were called inactive. No rule for the calls is given here.

Assay: hESC survival regulators, cell-based (AID 493140);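 also: cells exposed to compounds for four days before counting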
Details: human embryonic stem cell survival screen; stronger effect = higher value

SMILES	survival
COc1ccc(C(=O)c2ccccc2O)c(O)c1	1.42
CCc1oc2ccccc2c1C(=O)c1cc(Br)c(O)c(Br)c1	13.1
Nc1ccc(S(=O)(=O)Nc2ccc(Cl)nn2)cc1	5.17
CN1[C@@H]2CC[C@H]1CC(OC(=O)C(O)c1ccccc1)C2 (stereo partly drawn)	24.7
COc1ccc(CC2c3cc(OC)c(OC)cc3CC[N+]2(C)CCC(=O)OCCCCCOC(=O)CC[N+]2(C)CCc3cc(OC)c(OC)cc3C2Cc2ccc(OC)c(OC)c2)cc1OC (stereo not drawn)	12.4
O=C(O)CCCC[C@@H]1SC[C@@H]2NC(=O)N[C@@H]21	18.6
CC1(C)O[C@@H]2C[C@H]3[C@@H]4C[C@H](F)C5=CC(=O)CC[C@]5(C)[C@H]4[C@@H](O)C[C@]3(C)[C@]2(C(=O)CO)O1	4.42
Nc1ccc(O)c(C(=O)O)c1	4.33
CCOC(=O)n1ccn(C)c1=S	11.8
CCOC(=O)NNc1nncc2ccccc12	22
N#Cc1ccc(C(c2ccc(C#N)cc2)n2cncn2)cc1	1.25
Oc1ccc(OCc2ccccc2)cc1	3.58
CN1CCCCC1CCN1c2ccccc2Sc2ccc(S(C)=O)cc21 (stereo not drawn)	3.42
CC(C)(C)NC(=O)[C@H]1CC[C@H]2[C@@H]3CC[C@H]4NC(=O)C=C[C@]4(C)[C@H]3CC[C@]12C	7
C[C@]12CC[C@@H]3c4ccc(O)cc4CC[C@H]3[C@@H]1C[C@@H](O)[C@@H]2O	7.75
CC1(C)O[C@@H]2C[C@H]3[C@@H]4CCC5=CC(=O)CC[C@]5(C)[C@@]4(F)[C@@H](O)C[C@]3(C)[C@]2(C(=O)CCl)O1	5.5
COc1ncnc(NS(=O)(=O)c2ccc(N)cc2)c1OC	14.8
O=C(CCCN1CCN(c2ccccn2)CC1)c1ccc(F)cc1	14.6
CCCOc1ccc(C(=O)OCCN(CC)CC)cc1N	5.92
C#C[C@]1(O)CC[C@H]2[C@@H]3CCc4cc(OC)ccc4[C@H]3CC[C@@]21C	3.33
CN1CCN(C(c2ccccc2)c2ccccc2)CC1	4.58
C[C@H](N)[C@H](O)c1cccc(O)c1	28.4
COC(=O)C1=C(C)NC(C)=C(C(=O)OC(C)C)C1c1cccc2nonc12 (stereo not drawn)	16.1
